Of roughly 7,900 targets only a part is listed; those with a hit were picked by preference. About 0.6% of all pairs of compound and target were hits.
Tests used:
Test in all cases: log2 fold change, soluble protein after heating vs DMSO (PISA); higher = thermal stabilisation; K562 cells, 10 uM, 30 min; active = over 0.2 and 3.5 SD of the protein, either way, in both replicates (recomputed)
[1] = compound: C#Cc1cccc(Nc2ncnc3cc(OCCOC)c(OCCOC)cc23)c1 [erlotinib]
Summary of the method: (§1)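 Values are thermal stability changes relative to control samples and are taken from duplicates. They are stated as log2 fold changes. Before quantification by TMTpro 16plex LC-MS/MS with equalised channel sums, K562 cells at 2×10^6 cells/mL were treated with 10 μM compound for 30 min, heated in aliquots for 3 min across 48°C-58°C, pooled, extracted in PBS with 0.5% NP-40 at 4°C, and centrifuged at 21,000xg for 90 min to give the soluble supernatant.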

[2] = compound: C/C(=N\NC(=O)C1=CC(=CC=C1)S(=O)(=O)N2CCOCC2)/C3=C(C=CC(=C3)Cl)O
Summary of the method: as §1

[3] = compound: C1=CC(=C(C=C1Cl)C2=NC3=NC=CN=C3C(=N2)NC4=CC=NC=C4)F
Summary of the method: as §1

[4] = compound: C1=CC(=CC=C1C2=NC3=C(N2)C=C(C=C3)C(=O)N)OC4=CC=C(C=C4)Cl
Summary of the method: as §1

[5] = compound: C1=CC2=C(C=CC(=C2)/C=C\3/C(=O)NC(=NCC4=CC=CS4)S3)N=C1
Summary of the method: as §1

[6] = compound: C1=CC2=NC=CN=C2C=C1/C=C/3\C(=O)NC(=O)S3
Summary of the method: as §1

[7] = compound: C1=CC=C(C=C1)C2=NC(=C(N2)C3=CC=NC=C3)C4=CC(=C(C=C4)Cl)O
Summary of the method: as §1

[8] = compound: C1=CC=C2C(=C1)C3=NNC4=CC=CC(=C43)C2=O
Summary of the method: as §1

[9] = compound: C1CCN(C1)C(=O)NC2=CC=CC(=C2)NC3=NC=C(C(=N3)NCCC4=CN=CN4)Br
Summary of the method: as §1

[10] = compound: C1CN(CCC1(CC2=CC=C(C=C2)Cl)N)C3=NC=NC4=C3C=CN4
Summary of the method: as §1

[11] = compound: C1COCCN1CCN2C3=CC=CC=C3N=C2NC(=O)C4=CC(=CC=C4)[N+](=O)[O-] [IRAK-1-4 Inhibitor I]
Summary of the method: as §1

[12] = compound: C=CC(=O)N1CCC[C@@H](n2nc(-c3ccc(Oc4ccccc4)cc3)c3c(N)ncnc32)C1 [ibrutinib]
Summary of the method: as §1

[13] = compound: CC(=O)c1cnc2ccc(-c3cc(Cl)c(O)c(Cl)c3)nc2c1N[C@H]1CC[C@H](CN(C)C)CC1
Summary of the method: as §1

[14] = compound: CC(C)(C)Cn1c(N)nc2ccc(-c3[nH]c(C(C)(C)C)nc3-c3ccc(F)cc3)nc21 [ralimetinib]
Summary of the method: as §1

[15] = compound: CC(C)(O)CC(=O)NCCn1ccc2ncnc(Nc3ccc(Oc4cccc(C(F)(F)F)c4)c(Cl)c3)c21
Summary of the method: as §1

[16] = compound: CC(C)C1=C2N=C(C=C(N2N=C1)NCC3=CC=CC=C3)NCCCCCCN
Summary of the method: as §1

[17] = compound: CC(C)C[C@@H](C=O)NC(=O)[C@H](CC(C)C)NC(=O)[C@H](CC(C)C)NC(=O)OCc1ccccc1
Summary of the method: as §1

[18] = compound: CC(C)N(C[C@H]1O[C@@H](n2cnc3c(N)ncnc32)[C@H](O)[C@@H]1O)[C@H]1C[C@@H](CCc2nc3cc(C(C)(C)C)ccc3[nH]2)C1 [pinometostat]
Summary of the method: as §1

[19] = compound: CC1=C(C(CC(=O)N1)C2=CC=C(C=C2)C(F)(F)F)C(=O)NC3=C(C=C4C(=C3)C=NN4)F
Summary of the method: as §1

[20] = compound: CC1=C(C2=C(C=C1)C(=O)C3=CC=CC=C3N2CCCN)C
Summary of the method: as §1

Measured: log2 fold change

COPS3 (UniProt Q9UNS2)
UniProt Q9UNS2, sequence (Q9UNS2 whole entry, looked up): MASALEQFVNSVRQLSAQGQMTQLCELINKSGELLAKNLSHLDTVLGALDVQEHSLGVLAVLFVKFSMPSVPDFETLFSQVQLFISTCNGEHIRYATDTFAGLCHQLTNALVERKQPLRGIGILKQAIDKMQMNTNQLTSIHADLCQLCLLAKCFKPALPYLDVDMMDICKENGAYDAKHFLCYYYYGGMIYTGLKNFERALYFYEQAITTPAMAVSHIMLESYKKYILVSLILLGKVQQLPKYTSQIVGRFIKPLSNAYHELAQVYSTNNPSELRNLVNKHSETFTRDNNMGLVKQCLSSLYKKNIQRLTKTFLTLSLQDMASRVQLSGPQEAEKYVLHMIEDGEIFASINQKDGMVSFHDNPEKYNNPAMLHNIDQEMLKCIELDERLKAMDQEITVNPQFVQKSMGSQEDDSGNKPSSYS
inactive: [1] -0.019 | [2] 0.035 | [3] 0.091 | [4] 0.016 | [5] 0.055 | [6] 0.01 | [7] -0.009 | [8] 0.007 | [9] 0.014 | [10] 0.014 | [11] 0.029 | [12] 0.011 | [13] -0.023 | [14] -0.096 | [15] -0.014 | [16] 0.028 | [17] -0.065 | [18] -0.046 | [19] -0.007 | [20] -0.003

CHCHD1 (UniProt Q96BP2)
inactive: [1] -0.034 | [2] -0.007 | [3] -0.048 | [4] 0.027 | [5] -0.135 | [6] -0.003 | [7] -0.057 | [8] 0.039 | [9] 0.022 | [10] -0.091 | [11] -0.071 | [12] 0.119 | [13] -0.009 | [14] -0.117 | [15] 0.026 | [16] -0.027 | [17] 0.037 | [18] -0.021 | [19] 0.08 | [20] -0.19

CFAP36 isoform 2 (UniProt Q96G28)
inactive: [1] 0.048 | [2] -0.11 | [3] -0.046 | [4] 0.005 | [5] 0.059 | [6] 0.042 | [7] -0.068 | [8] 0.007 | [9] 0.127 | [10] -0.111 | [11] -0.183 | [12] -0.022 | [13] 0.001 | [14] 0.053 | [15] -0.012 | [16] -0.09 | [17] 0.065 | [18] 0.024 | [20] 0.103

CRTC1 isoform 2 (UniProt Q6UUV9)
UniProt Q6UUV9, sequence (Q6UUV9 whole entry, looked up): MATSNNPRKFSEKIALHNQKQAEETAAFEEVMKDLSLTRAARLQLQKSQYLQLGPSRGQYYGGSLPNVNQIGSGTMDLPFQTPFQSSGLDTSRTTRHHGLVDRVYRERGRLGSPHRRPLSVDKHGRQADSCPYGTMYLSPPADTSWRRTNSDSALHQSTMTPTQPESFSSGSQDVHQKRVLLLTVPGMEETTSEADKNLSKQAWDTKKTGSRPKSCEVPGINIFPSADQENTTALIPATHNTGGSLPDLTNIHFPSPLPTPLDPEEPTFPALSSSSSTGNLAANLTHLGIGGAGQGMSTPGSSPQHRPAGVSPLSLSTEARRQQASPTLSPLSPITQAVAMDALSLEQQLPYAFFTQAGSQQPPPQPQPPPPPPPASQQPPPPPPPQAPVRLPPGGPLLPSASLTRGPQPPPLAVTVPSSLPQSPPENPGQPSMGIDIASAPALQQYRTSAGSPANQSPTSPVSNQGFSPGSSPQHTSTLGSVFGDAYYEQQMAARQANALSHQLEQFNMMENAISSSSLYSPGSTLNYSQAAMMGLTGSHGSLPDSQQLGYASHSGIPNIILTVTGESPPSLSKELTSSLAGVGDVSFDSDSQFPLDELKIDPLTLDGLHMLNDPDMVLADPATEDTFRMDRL
inactive: [1] 0.007 | [2] 0.07 | [3] -0.228 | [4] 0.068 | [5] 0.185 | [6] -0.052 | [7] -0.229 | [8] -0.051 | [9] -0.053 | [10] 0.021 | [11] 0.026 | [12] -0.061 | [13] -0.023 | [14] 0.025 | [15] -0.042 | [16] 0.112 | [17] -0.041 | [18] -0.024 | [20] 0.072

CLCN7 (UniProt P51798)
UniProt P51798, sequence (P51798 whole entry, looked up): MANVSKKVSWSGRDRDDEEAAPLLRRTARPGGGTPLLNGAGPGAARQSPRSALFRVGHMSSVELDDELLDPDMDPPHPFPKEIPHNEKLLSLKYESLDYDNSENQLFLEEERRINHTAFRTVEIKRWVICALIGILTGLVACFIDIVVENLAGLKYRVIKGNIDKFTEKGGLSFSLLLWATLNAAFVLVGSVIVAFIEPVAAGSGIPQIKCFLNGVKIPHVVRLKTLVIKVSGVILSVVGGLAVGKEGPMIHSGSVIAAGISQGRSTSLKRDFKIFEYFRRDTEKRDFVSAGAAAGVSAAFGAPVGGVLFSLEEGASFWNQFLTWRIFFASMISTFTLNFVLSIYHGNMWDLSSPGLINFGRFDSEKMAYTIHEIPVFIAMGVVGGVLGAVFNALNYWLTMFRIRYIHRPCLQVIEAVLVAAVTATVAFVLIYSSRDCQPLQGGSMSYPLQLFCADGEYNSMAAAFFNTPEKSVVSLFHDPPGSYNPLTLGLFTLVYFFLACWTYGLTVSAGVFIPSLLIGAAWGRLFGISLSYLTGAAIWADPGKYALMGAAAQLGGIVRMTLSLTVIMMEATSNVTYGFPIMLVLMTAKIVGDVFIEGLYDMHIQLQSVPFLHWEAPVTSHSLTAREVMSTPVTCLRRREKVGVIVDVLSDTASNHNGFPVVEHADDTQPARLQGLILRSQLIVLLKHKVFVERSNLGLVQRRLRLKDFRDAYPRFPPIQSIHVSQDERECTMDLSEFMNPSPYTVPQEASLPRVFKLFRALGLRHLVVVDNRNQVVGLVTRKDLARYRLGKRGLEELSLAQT
active: [16] -0.91
inactive: [1] 0.079 | [2] 0.047 | [3] 0.075 | [4] -0.008 | [5] 0.023 | [6] 0.063 | [7] 0.076 | [8] -0.05 | [9] 0.016 | [10] 0.001 | [11] -0.01 | [13] -0.005 | [14] -0.055 | [15] -0.08 | [17] 0 | [18] -0.051 | [19] 0.04 | [20] -0.092

CSNK1D (UniProt P48730)
UniProt P48730, sequence (P48730 whole entry, looked up): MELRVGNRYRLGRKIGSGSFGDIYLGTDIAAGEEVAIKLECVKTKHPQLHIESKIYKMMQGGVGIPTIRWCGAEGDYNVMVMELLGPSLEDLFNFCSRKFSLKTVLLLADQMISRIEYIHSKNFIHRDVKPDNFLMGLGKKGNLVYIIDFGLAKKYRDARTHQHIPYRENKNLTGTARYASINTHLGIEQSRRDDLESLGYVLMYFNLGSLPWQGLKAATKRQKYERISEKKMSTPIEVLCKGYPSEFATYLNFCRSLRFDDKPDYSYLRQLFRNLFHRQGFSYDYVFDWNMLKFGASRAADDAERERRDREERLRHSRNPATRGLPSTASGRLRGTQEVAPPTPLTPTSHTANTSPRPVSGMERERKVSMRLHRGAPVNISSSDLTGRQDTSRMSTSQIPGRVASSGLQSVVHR
active: [13] 0.768
inactive: [1] 0.033 | [2] -0.02 | [3] -0.143 | [4] 0.011 | [5] -0.05 | [6] 0.051 | [7] 0.165 | [8] 0.258 | [9] -0.035 | [10] -0.086 | [11] -0.041 | [12] 0.002 | [14] 0.216 | [15] -0.001 | [16] -0.138 | [17] 0.077 | [18] 0.13 | [19] 0.019 | [20] 0.063

CDK8 (UniProt P49336)
active: [13] 0.487
inactive: [1] -0.098 | [2] -0.094 | [3] -0.161 | [4] 0.028 | [5] -0.023 | [6] 0.102 | [7] -0.087 | [8] 0.287 | [9] -0.044 | [10] 0.034 | [11] 0.006 | [12] -0.011 | [14] -0.174 | [15] -0.15 | [16] -0.067 | [17] 0.096 | [18] -0.057 | [20] -0.005

CIR1 (UniProt Q86X95)
UniProt Q86X95, sequence (Q86X95 whole entry, looked up): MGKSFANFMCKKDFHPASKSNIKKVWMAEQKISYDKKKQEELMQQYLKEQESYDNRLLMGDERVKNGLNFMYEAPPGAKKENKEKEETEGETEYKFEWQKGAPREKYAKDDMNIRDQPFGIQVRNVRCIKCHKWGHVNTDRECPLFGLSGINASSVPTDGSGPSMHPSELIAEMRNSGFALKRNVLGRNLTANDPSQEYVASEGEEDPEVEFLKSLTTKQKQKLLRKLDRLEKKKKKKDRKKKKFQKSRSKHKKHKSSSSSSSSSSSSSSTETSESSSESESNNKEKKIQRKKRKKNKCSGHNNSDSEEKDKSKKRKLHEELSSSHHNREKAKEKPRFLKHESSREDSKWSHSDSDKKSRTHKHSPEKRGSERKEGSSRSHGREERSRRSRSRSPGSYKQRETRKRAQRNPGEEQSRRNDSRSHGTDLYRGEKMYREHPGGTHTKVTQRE
inactive: [1] -0.008 | [2] -0.035 | [3] -0.254 | [4] 0.055 | [5] -0.054 | [6] -0.029 | [7] -0.144 | [8] -0.016 | [9] -0.008 | [10] 0.002 | [11] -0.023 | [12] 0.121 | [13] -0.05 | [14] 0.083 | [15] 0.128 | [16] 0.198 | [17] 0.175 | [18] 0.169 | [20] 0.022

COA6 isoform 2 (UniProt Q5JTJ3)
UniProt Q5JTJ3, sequence (Q5JTJ3 whole entry, looked up): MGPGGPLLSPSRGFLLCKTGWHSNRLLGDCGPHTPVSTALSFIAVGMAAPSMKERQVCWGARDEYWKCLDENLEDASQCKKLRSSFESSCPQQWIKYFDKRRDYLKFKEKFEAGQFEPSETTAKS
inactive: [1] 0.012 | [2] 0.022 | [3] 0.045 | [4] 0.007 | [5] 0.023 | [6] 0.062 | [7] -0.053 | [8] -0.108 | [9] 0.047 | [10] 0.02 | [11] 0.043 | [12] 0.036 | [13] 0.019 | [14] -0.071 | [15] 0.045 | [16] 0.059 | [17] -0.026 | [18] -0.04 | [19] 0.016 | [20] -0.004

CDK1 (UniProt P06493)
UniProt P06493, sequence (P06493 whole entry, looked up): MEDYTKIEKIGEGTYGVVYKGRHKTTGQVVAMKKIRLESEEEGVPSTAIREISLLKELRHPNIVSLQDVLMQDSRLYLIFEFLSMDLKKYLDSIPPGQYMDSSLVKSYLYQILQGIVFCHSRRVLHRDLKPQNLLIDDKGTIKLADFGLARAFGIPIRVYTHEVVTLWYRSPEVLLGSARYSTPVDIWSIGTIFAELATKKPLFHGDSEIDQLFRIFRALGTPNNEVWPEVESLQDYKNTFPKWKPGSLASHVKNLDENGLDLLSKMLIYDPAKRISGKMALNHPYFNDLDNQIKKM
active: [13] -0.401
inactive: [1] 0.045 | [2] 0.06 | [3] 0.021 | [4] 0.003 | [5] -0.054 | [6] 0.018 | [7] 0.003 | [8] -0.003 | [9] 0.007 | [10] -0.009 | [11] 0 | [12] -0.046 | [14] -0.031 | [15] -0.051 | [16] -0.02 | [17] 0.051 | [18] 0 | [19] 0.012 | [20] -0.021

COMT (UniProt P21964)
UniProt P21964, sequence (P21964 whole entry, looked up): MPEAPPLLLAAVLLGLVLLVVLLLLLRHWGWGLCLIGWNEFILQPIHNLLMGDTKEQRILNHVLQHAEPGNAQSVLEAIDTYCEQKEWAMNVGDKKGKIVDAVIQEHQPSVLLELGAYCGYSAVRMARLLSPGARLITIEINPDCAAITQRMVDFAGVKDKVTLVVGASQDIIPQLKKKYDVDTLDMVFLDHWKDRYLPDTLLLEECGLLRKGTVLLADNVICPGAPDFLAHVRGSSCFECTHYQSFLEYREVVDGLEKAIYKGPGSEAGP
inactive: [1] -0.026 | [2] 0.076 | [3] -0.015 | [4] -0.08 | [5] 0.023 | [6] 0.012 | [7] 0.026 | [8] 0.029 | [9] 0.031 | [10] -0.059 | [11] 0.01 | [12] -0.032 | [13] -0.065 | [14] -0.043 | [15] -0.007 | [16] 0.006 | [17] -0.039 | [18] -0.024 | [19] -0.068 | [20] 0.053

CAVIN1 (UniProt Q6NZI2)
active: [20] -0.437
inactive: [1] -0.06 | [2] -0.085 | [3] -0.309 | [4] 0.121 | [5] -0.04 | [6] -0.002 | [7] 0.274 | [8] 0.07 | [9] 0.062 | [10] -0.137 | [11] -0.064 | [12] -0.002 | [13] 0.011 | [14] 0.393 | [15] 0 | [16] -0.156 | [17] -0.011 | [18] 0.2 | [19] 0.06

CASC3 (UniProt O15234)
UniProt O15234, sequence (O15234 whole entry, looked up): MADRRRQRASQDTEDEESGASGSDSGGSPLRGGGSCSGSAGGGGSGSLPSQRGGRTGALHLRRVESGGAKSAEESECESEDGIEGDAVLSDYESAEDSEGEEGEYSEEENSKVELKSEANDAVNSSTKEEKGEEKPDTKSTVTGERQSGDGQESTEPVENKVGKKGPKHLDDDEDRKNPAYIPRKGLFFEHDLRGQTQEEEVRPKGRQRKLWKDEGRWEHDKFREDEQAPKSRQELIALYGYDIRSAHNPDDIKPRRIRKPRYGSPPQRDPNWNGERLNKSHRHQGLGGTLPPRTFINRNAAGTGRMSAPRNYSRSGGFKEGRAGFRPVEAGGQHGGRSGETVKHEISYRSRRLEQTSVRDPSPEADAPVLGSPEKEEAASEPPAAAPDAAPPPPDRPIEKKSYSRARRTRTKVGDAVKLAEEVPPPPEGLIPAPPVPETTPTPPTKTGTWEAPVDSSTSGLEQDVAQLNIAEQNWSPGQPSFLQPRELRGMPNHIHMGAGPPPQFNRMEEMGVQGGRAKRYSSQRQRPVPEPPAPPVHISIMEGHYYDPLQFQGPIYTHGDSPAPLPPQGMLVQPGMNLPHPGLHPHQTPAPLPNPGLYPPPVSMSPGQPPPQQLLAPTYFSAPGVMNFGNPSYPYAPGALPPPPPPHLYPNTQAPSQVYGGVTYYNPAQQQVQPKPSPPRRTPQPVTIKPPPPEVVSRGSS
inactive: [1] -0.084 | [2] -0.166 | [3] -0.066 | [4] 0.068 | [5] 0 | [6] -0.047 | [7] 0.023 | [8] -0.29 | [9] 0.089 | [10] 0.022 | [11] -0.014 | [12] 0.1 | [14] 0.07 | [15] -0.023 | [16] 0.411 | [17] -0.036 | [18] -0.005 | [19] 0.012 | [20] 0.206
active: [13] 0.582

CNOT1 (UniProt A5YKK6)
inactive: [1] 0.013 | [2] 0.102 | [3] -0.003 | [4] -0.007 | [5] 0.035 | [6] 0.001 | [7] 0.014 | [8] -0.004 | [9] -0.009 | [10] -0.008 | [11] -0.07 | [12] -0.024 | [13] -0.029 | [14] 0.028 | [15] -0.063 | [16] -0.101 | [17] 0.039 | [18] 0.027 | [19] 0.009 | [20] 0.063

CA8 (UniProt P35219)
UniProt P35219, sequence (P35219 whole entry, looked up): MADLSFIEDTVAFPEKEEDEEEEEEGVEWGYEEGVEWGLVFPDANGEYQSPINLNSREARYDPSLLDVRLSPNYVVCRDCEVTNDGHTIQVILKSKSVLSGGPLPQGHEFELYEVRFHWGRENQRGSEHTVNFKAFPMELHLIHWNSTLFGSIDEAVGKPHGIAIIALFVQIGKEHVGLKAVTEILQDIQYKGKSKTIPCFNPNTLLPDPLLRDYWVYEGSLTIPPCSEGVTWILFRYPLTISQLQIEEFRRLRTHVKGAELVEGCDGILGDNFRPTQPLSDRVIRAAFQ
inactive: [1] -0.045 | [2] 0.051 | [3] 0.092 | [4] -0.017 | [5] 0.054 | [6] 0.019 | [7] 0.118 | [8] -0.02 | [9] -0.054 | [10] 0.011 | [11] 0.027 | [12] 0.004 | [13] -0.091 | [14] 0.033 | [15] -0.036 | [16] -0.056 | [17] 0.011 | [18] -0.008 | [19] -0.021 | [20] -0.046

CHMP4B (UniProt Q9H444)
UniProt Q9H444, sequence (Q9H444 whole entry, looked up): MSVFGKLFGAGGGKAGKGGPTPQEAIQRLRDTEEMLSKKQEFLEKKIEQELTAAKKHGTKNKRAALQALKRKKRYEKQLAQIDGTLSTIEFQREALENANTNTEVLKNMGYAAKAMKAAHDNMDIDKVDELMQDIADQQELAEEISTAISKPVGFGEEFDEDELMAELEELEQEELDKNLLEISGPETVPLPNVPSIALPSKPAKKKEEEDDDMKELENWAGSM
inactive: [1] 0.018 | [2] -0.006 | [3] 0.024 | [4] 0.013 | [5] -0.014 | [6] 0.057 | [7] 0.043 | [8] -0.001 | [9] 0.083 | [10] 0.035 | [11] 0.068 | [12] -0.024 | [13] 0.015 | [14] 0.039 | [15] 0.015 | [16] 0.014 | [17] -0.003 | [18] -0.032 | [19] 0.046 | [20] -0.011
